Measured values reported in PubChem BioAssay.
Activity calls are given as the source filed them. Unless noted, no rule for the calls is given here.

Key:
[1] = anti-His antibody binders, primary screen, artefact control for SMM control protein annotation, biochemical, small-molecule microarray, 635 nm fluorescence (AID 1128); conditions: anti-His Alexa647 antibody binding, higher = more signal;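 also: score merges feature fluorescence with signal-to-noise for each printed compound spot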
[2] = test system: Human papillomavirus type 1a E7 protein (residues 1-88); assay: HPV1a E7 small-molecule binders, primary screen, biochemical, small-molecule microarray, residues 1-88, 635 nm (AID 1129); conditions: small-molecule microarray binding, fluorescence 635 nm; higher = more signal
[3] = molecular target: Focal adhesion kinase 1 (Homo sapiens) (UniProt Q05397); assay: small-molecule microarray binders of FAK, primary screen, biochemical, 635/667 nm fluorescence, BSA, DTT (AID 1130); conditions: PTK2 binding, 635 nm fluorescence, higher = more signal;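 also: composite of spot emission at 667 nm and signal to noise over triplicate slides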
[4] = test system: Fibrinogen (Alexa647-labelled); assay: fibrinogen binders on compound microarrays, profiling panel, artefact control for SMM control-protein annotation, biochemical, small-molecule microarray, 635/667 nm fluorescence (AID 1131); conditions: fibrinogen-A647 binding fluorescence, higher = more signal;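 also: z-score merges 667 nm fluorescence with per-spot signal-to-noise over triplicate slides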
[5] = molecular target: Follistatin (Homo sapiens) (UniProt P19883); assay: follistatin binders on small-molecule microarrays, primary screen, biochemical, small-molecule microarray, 635/667 nm fluorescence (AID 1132); conditions: FST binding, 635 nm fluorescence, higher = more signal
[6] = molecular target: Fibroblast growth factor 2 (Homo sapiens) (UniProt P09038); assay: FGF2 binders on small-molecule microarrays, primary screen, biochemical, small-molecule microarray, 635/667 nm fluorescence (AID 1133); conditions: small-molecule microarray binding, FGF2, fluorescence 635/667; higher = more signal
[7] = mitochondrial membrane potential change in A549 cells, profiling panel, cell-based, JC-1 fluorescence, basal, 24 h, 100 nL (AID 1138); conditions: higher = more signal;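 also: A549 lung adenocarcinoma cells under basal conditions with no added stimulus; test concentration not given here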
Lefty1 = Lefty1 binders on small-molecule microarrays, primary screen, biochemical, small-molecule microarray, 635/667 nm fluorescence (AID 1139); conditions: small-molecule microarray binding, fluorescence 635/667; higher = more signal
[8] = test system: wheat germ agglutinin (Triticum aestivum), Alexa647-labelled; assay: wheat germ agglutinin binders on compound microarrays, profiling panel, artefact control for SMM control-protein annotation, biochemical, small-molecule microarray, 635/667 nm fluorescence (AID 1140); conditions: WGA-A647 binding, 635 nm fluorescence, higher = more signal;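 also: score merges 667 nm feature emission with signal to noise over triplicate slides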
[9] = molecular target: Luciferin 4-monooxygenase (Photinus pyralis) (UniProt P08659); assay: firefly luciferase enzyme inhibitors, primary screen, biochemical, luminescence, purified enzyme, 2006 set (AID 1141); conditions: SteadyGlo luminescence, 30 min, higher = more signal, called active from +8 up or from −8 down;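 also: cell-free assay with purified firefly luciferase at 100 ng per well in PBS; test concentration not given here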
[10] = test system: Wnt5a (protein binding on small-molecule microarray); assay: Wnt5a binders on small-molecule microarray, primary screen, biophysical, 635/667 nm fluorescence (AID 1142); conditions: 635 nm fluorescence, higher = more signal;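 also: fluorescence read at 667 nm with signal to noise per printed feature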
[11] = cell viability in Huh7 cells, primary screen, cytotoxicity control for HCV replication inhibitor project, CellTiter-Glo luminescence, basal, 48 h (AID 1143); conditions: Huh7 HCV replicon, higher = more signal, called active from +8 up or from −8 down;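 also: Huh7 hepatoma cells carrying a hepatitis C replication reporter with no stimulus; test concentration not given here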
[12] = P. aeruginosa biofilm formation inhibitors, primary screen, PAO1 strain, BacTiter-Glo luminescence, LB-PBS (AID 1144); conditions: 12 h, higher = more signal
[13] = CREB reporter modulators without forskolin, primary screen, cell-based, PC12, CRE-LacZ reporter, unstimulated (AID 1145); conditions: no forskolin, luminescence, 4.5 h, higher = more signal, called active from +8 up or from −8 down
[14] = CREB reporter modulators under forskolin, primary screen, cell-based, PC12, CRE-LacZ reporter, forskolin-stimulated (AID 1146); conditions: luminescence, 4.5 h, higher = more signal, called active from +8 up or from −8 down;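 also: PC12 cells with 6xCRE LacZ reporter stimulated by forskolin 10 µM; beta-galactosidase reporter signal reflecting CREB driven transcription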
[15] = molecular target: Streptavidin (Streptomyces avidinii) (UniProt P22629); assay: streptavidin binders on small-molecule microarray, primary screen, artefact control for SMM compound annotation, biophysical, 635/667 nm fluorescence (AID 1147); conditions: streptavidin binding, higher = more signal;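 also: signal reflects streptavidin binding to arrayed compounds as a control protein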
[16] = small-molecule binders of probe aInhba, primary screen, biochemical, small-molecule microarray, 635/667 nm fluorescence (AID 1148); conditions: higher = more signal;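 also: score merges 667nm spot fluorescence with signal-to-noise for antibody binding to printed compounds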
Torsin-1A (Homo sapiens) [17] = molecular target: Torsin-1A (Homo sapiens) (UniProt O14656); assay: torsin A binders from cell lysate, primary screen, small-molecule microarray, wild-type, 635/667 nm (AID 1149); conditions: COS7 hTOR1A-WT lysate, 635 nm fluorescence, higher = more signal
Torsin-1A (Homo sapiens) [18] = molecular target: Torsin-1A (Homo sapiens) (UniProt O14656); assay: small-molecule binders of mutant TOR1A in lysate, primary screen, cell lysate, small-molecule microarray, COS7 lysate, 635/667 nm fluorescence (AID 1150); conditions: COS7 hTOR1A mutant lysate, 635 nm fluorescence, higher = more signal;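 also: score pools 667 nm emission and signal to noise measuring lysate protein binding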
[19] = test system: Sonic hedgehog protein (Shh); assay: small-molecule binders of Shh protein, primary screen, biochemical, small-molecule microarray, 635/667 nm fluorescence (AID 1151); conditions: small-molecule microarray binding, 635 nm fluorescence; higher = more signal;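 also: Shh protein binding to compounds spotted on small-molecule microarray slides; score combines spot fluorescence intensity with signal-to-noise across triplicate slides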

Chain of Streptavidin (Streptomyces avidinii) (P22629 whole entry, looked up): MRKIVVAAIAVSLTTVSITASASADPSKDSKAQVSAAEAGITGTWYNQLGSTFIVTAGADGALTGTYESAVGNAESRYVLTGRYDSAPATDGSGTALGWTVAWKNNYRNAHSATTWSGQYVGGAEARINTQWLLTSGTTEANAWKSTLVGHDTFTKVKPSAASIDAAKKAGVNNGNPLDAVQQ
Chain of Fibroblast growth factor 2 (Homo sapiens) (P09038 whole entry, looked up): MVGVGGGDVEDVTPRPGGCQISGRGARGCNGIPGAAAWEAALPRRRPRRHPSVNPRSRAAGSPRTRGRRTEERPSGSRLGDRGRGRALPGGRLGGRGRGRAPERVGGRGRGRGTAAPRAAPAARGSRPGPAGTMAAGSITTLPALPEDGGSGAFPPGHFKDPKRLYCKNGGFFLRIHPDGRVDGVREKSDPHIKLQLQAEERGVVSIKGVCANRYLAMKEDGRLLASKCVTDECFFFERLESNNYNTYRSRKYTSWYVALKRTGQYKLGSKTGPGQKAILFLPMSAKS
Chain of Luciferin 4-monooxygenase (Photinus pyralis) (P08659 whole entry, looked up): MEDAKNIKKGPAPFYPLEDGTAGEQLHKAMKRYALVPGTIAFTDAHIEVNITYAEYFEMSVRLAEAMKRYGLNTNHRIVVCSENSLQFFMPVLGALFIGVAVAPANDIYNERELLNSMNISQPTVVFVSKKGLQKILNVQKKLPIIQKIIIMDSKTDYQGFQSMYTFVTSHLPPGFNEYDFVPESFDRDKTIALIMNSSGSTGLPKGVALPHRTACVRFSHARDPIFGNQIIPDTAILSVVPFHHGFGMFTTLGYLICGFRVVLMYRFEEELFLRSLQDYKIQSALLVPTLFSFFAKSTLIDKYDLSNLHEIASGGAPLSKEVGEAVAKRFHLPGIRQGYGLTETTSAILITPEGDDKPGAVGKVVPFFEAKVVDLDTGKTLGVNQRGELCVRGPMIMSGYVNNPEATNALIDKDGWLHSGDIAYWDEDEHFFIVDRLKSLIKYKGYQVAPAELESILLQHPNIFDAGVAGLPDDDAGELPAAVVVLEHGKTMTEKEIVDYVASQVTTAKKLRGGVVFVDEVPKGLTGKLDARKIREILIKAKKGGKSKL
Chain of Follistatin (Homo sapiens) (P19883 whole entry, looked up): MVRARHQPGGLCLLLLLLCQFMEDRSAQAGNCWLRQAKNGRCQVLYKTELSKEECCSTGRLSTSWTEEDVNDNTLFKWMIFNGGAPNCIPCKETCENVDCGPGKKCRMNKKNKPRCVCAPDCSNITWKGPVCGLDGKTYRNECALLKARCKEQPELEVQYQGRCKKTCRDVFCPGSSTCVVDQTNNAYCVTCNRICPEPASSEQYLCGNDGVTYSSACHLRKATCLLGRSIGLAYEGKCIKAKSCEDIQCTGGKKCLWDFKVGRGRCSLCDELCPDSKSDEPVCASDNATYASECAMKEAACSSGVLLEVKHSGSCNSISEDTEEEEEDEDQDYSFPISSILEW
Chain of Focal adhesion kinase 1 (Homo sapiens) (Q05397 whole entry, looked up): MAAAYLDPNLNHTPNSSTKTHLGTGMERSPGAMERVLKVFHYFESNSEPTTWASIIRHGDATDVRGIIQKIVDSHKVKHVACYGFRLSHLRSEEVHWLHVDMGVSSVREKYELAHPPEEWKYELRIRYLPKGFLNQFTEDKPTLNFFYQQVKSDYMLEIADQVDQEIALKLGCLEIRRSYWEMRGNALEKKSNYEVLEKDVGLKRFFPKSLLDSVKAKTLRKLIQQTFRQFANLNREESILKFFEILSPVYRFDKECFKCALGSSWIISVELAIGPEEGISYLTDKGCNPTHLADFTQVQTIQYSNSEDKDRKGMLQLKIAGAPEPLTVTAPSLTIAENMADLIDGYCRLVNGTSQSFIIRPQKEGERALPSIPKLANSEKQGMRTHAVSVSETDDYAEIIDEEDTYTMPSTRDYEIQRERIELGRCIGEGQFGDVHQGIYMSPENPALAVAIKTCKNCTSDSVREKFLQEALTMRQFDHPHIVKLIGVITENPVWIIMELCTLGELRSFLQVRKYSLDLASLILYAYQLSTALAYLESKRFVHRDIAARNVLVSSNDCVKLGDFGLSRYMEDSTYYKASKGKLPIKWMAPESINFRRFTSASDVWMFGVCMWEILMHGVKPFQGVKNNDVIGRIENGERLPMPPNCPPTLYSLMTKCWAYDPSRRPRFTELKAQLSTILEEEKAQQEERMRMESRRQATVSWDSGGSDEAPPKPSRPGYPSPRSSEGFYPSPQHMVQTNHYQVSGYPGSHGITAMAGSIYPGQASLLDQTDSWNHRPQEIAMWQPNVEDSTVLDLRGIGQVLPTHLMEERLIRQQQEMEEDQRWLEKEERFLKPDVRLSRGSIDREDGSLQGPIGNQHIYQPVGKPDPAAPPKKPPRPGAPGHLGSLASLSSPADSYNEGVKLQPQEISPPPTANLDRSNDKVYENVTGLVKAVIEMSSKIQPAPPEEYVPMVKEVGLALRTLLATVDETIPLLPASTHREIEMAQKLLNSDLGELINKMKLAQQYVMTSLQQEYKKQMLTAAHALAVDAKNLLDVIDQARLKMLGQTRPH
Chain of Torsin-1A (Homo sapiens) (O14656 whole entry, looked up): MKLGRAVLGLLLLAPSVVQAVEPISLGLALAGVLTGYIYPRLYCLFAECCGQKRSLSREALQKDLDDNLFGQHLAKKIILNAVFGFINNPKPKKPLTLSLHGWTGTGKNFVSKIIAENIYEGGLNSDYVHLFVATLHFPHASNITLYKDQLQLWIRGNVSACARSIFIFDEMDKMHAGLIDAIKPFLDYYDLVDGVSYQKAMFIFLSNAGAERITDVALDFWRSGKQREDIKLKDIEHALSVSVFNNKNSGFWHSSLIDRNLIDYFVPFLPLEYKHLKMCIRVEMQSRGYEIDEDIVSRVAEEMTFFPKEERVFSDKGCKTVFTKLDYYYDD

| Structure (SMILES) | composite z-score [1] | composite z-score [2] | composite z-score [3] | composite z-score [4] | composite z-score [5] | composite z-score [6] | z-score [7] | composite z-score (Lefty1) | composite z-score [8] | z-score [9] | composite z-score [10] | z-score [11] | z-score [12] | z-score [13] | z-score [14] | composite z-score [15] | composite z-score [16] | composite z-score (Torsin-1A (Homo sapiens) [17]) | composite z-score (Torsin-1A (Homo sapiens) [18]) | composite z-score [19] |
| --- | --- | --- | --- | --- | --- | --- | --- | --- | --- | --- | --- | --- | --- | --- | --- | --- | --- | --- | --- | --- |
| NCCCC[C@@H]1NC(=O)[C@H]2C[C@@H](C(=O)NCc3ccc(F)cc3)[C@@H](c3cccc(OCCO)c3)N2C1=O | 2.48 | 1.23 | 0.0858 | 0.763 | 1.32 | 1.62 | -1.7 | 1.56 | 0.231 | -0.434 (inactive) | 0.334 | -0.262 (inactive) | -0.862 (inactive) | 0.0084 (inactive) | -0.583 (inactive) | -0.0648 | 0.122 | 0.608 | 1.48 | 2.07 |
| Cc1c(NC(=O)/C(C#N)=C/c2ccc(Cl)cc2)c(=O)n(-c2ccccc2)n1C | 0.753 | 0.8 | -0.171 | 1.03 | 0.114 | 0.627 | 1.28 | 0.466 | 0.794 | -0.304 (inactive) | -0.159 | -1.62 (inactive) | -1.04 (inactive) | -0.374 (inactive) | -1.64 (inactive) | 1.33 | -0.0259 | 0.34 | 0.407 | -0.217 |
| CC=CC(O)C1C=CC2C(=O)N(C)C(=O)C2N1NC(=O)OC(C)(C)C (stereo not given) | 0.831 | 0.347 | -0.116 | 0.516 | 0.767 | 0.812 | -0.559 | 0.0938 | 0.838 | -0.645 (inactive) | 0.155 | 0.477 (inactive) | 0.433 (inactive) | 1.01 (inactive) | 0.742 (inactive) | 0.32 | 0.038 | 0.831 | 0.229 | 0.0729 |
| COC(=O)c1ccc([C@H](NC(=O)c2ccccc2)[C@]2(C)C[C@H]2C2CCCCC2)cc1 | 0.494 | 1.18 | 0.591 | 0.707 | 0.412 | -0.639 | 0.85 | -0.41 | 1.21 | 1.51 (inactive) | 0.0477 | -1.78 (inactive) | -0.718 (inactive) | 0.394 (inactive) | 1.28 (inactive) | 1.08 | 0.166 | -0.435 | 0.266 | -0.999 |
| CC(C)C[C@@H]1NC(=O)[C@H]2C[C@@H](C(=O)NCCCCCNC(=O)CS)[C@@H](c3ccc(O)cc3)N2C1=O | 2.05 | 1.24 | 1.19 | 0.201 | 1.33 | 1.62 | -1.22 | 0.497 | 0.408 | -1.76 (inactive) | 0.702 | -0.153 (inactive) | -0.215 (inactive) | 0.135 (inactive) | -0.908 (inactive) | 0.413 | -0.116 | 0.6 | 0.997 | 1.35 |
| C=C(COC)/C(=C/C[C@@H](OC(C)=O)c1ccccc1OCCO)c1cc(C(=O)OC)ccc1OC | 2.21 | 0.461 | -0.102 | -0.325 | 0.569 | 0.36 | 1.75 | 0.624 | 0.344 | -1.47 (inactive) | 0.143 | -1 (inactive) | -0.765 (inactive) | 11.4 (active) | 0.323 (inactive) | -0.333 | -0.188 | 0.237 | 0.612 | 0.94 |
| C=CCC(OC(C)=O)[C@@H]1[C@@H](N(Cc2cccc3ccccc23)C(=O)c2cccc3ccccc23)c2cc(OCCCO)ccc2N1C(=O)Cc1ccc2ccccc2c1 (stereo not given in full) | 0.866 | -0.0855 | 0.119 | -0.438 | 0.832 | 0.448 | 0.169 | 0.093 | 0.457 | 1.06 (inactive) | -0.0137 | -1.61 (inactive) | 0.576 (inactive) | -0.36 (inactive) | 0.272 (inactive) | -0.166 | 0.0497 | -1.07 | -0.736 | 0.882 |
| COCCOC(=O)N1C(=O)[C@@]2(c3cc(C#CCCO)ccc31)[C@H](C(=O)N1CCN(c3ncccn3)CC1)[C@H]1C(=O)O[C@H](c3ccccc3)[C@H](c3ccccc3)N1[C@@H]2c1ccc(O)cc1 | 2.17 | 1.22 | 1.19 | 0.928 | 0.577 | 0.088 | 1.35 | 0.413 | 0.613 | -0.979 (inactive) | 0.15 | -1.79 (inactive) | -0.798 (inactive) | 0.484 (inactive) | 0.268 (inactive) | -0.269 | -0.291 | -0.144 | 0.522 | 1.11 |
| COCCOC(=O)N1C(=O)[C@@]2(c3cc(C#CCC(C(=O)OC)C(=O)OC)ccc31)[C@H](C(=O)N1CCCCCCC1)[C@H]1C(=O)O[C@H](c3ccccc3)[C@H](c3ccccc3)N1[C@@H]2c1ccccc1OCCO | 2.09 | 1.18 | 0.945 | 0.775 | 1.45 | 1.43 | -1.49 | 0.884 | 1.46 | -0.694 (inactive) | 1.21 | -5.66 (inactive) | -0.728 (inactive) | -0.475 (inactive) | -0.981 (inactive) | 2.68 | 1.91 | 1.27 | 1.23 | 2.06 |
| COCCOC(=O)N1C(=O)[C@@]2(c3cc(C#CC4(O)CCCCCC4)ccc31)[C@H](C(=O)NC[C@H](O)c1ccccc1)[C@H]1C(=O)O[C@H](c3ccccc3)[C@H](c3ccccc3)N1[C@@H]2c1ccc(O)cc1 | 1.39 | 1.18 | 0.392 | 0.721 | 0.37 | 0.774 | 0.139 | 0.439 | 0.721 | -0.474 (inactive) | 0.233 | -0.622 (inactive) | 0.588 (inactive) | 0.342 (inactive) | 0.0418 (inactive) | 0.315 | 0.12 | 0.415 | 0.174 | 1.07 |
